# Results taken from the supplement of paper PMC10681739.
# Biological target: RUNX1 (UniProt Q01196)
# Assay: TF binding intensity (PBM fluorescence), negative control probe (arbitrary fluorescence units); higher = stronger binding
# Method: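 gcPBM negative-control 36-bp genomic probes lacking TF binding sites. Each was incubated with recombinant human ETS1 or RUNX1 alone and detected by antibody fluorescence. Values are medians over replicate spots (4 spots for the ETS1-RUNX1 arrays, 3 for the ETS1-ETS1 array). The probes sit in constant array flanks that are not printed.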
# Sequence of RUNX1 (Q01196 whole entry): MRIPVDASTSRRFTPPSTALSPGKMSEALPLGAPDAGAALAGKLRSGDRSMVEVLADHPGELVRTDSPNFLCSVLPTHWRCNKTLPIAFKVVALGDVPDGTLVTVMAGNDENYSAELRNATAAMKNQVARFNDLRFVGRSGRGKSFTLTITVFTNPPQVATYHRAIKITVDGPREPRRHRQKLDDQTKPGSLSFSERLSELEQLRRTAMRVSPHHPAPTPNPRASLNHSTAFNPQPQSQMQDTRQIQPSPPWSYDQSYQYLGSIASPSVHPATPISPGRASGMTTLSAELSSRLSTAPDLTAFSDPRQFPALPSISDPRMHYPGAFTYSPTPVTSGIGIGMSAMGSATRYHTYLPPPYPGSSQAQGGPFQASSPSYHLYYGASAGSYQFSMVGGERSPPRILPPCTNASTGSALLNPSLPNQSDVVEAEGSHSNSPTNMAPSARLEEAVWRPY
row,Sequence,TF binding intensity
1,GAAAAACAGACAGACAGGAAGAGAGAGAGACAGACA (protein concentration 2 nM),903
2,AATTCTGGGGAGCGAAGGAAATTGGCTTTCGAGGCG (protein concentration 2 nM),1200
3,GGGCCTGCGCGCGCACTTCCGCTCTCCCCTCCGGCT (protein concentration 2 nM),759
4,ATTCCATTCCAATCCTTTCCGCTCGGCTAAATTCCT (protein concentration 2 nM),1450
5,AGGAGTTTGCTCATCCTTCCGGATCCAAAGGCTGCG (protein concentration 2 nM),712
6,CTGCTCGGCCAGGTCCGGAAAGAGAGAACGGGCTGG (protein concentration 2 nM),859
7,TCTGAAGGAGCCGGGCGGAAAGAAGCCGAGGCGCGC (protein concentration 2 nM),798
8,CAACGTTCTTCTGTTCTTCCGTCTGTCGACCGAACT (protein concentration 2 nM),945
9,CCCTGCAGCGCGTCCTTTCCGGCCCGCCCCATGCAC (protein concentration 2 nM),922
10,TCGAACAGAATGGAACGGAACGGAACGGAGCGTAAC (protein concentration 2 nM),1650
11,ACTACCCTCCGCCCTCTTCCGCCGCCGCCGCCGCCT (protein concentration 2 nM),1200
12,GCGTACACCTGCCGCCGGAAGAAGAGCGACGGTCGC (protein concentration 2 nM),909
13,CTCACACCCAGTCCCAGGAAGCGAGCCCCACGTCGC (protein concentration 2 nM),894
14,ATCAAGGCGCGGCGGCGGAAAAATGTGAAATGGCTT (protein concentration 2 nM),920
15,ATTTCTGTGCAGTCACTTCCTCTTCTTAGGTCATAG (protein concentration 2 nM),1010
16,TCTCCGCGCATTTTATTTCCGGTTCTGAGGACGCCG (protein concentration 2 nM),1040
17,GGGTGCAGAAGCCAGCGGAAGCGGAGCGCTACAAGC (protein concentration 2 nM),784
18,GAAGGGGTTTCAGGACGGAAGCAAACACATATTCAA (protein concentration 2 nM),912
19,TCGGCGGCGGAGCACCGGAAGTTCTGCAGCACTGGC (protein concentration 2 nM),880
20,CCTTTTTCGCCTCCTTTTCCTGCCCCAAGACTAGAG (protein concentration 2 nM),1290

row,Sequence,TF binding intensity
1,TCTGGACGATGCAGTTTTCCGGTATACGCGACGCTA (protein concentration 2 nM),727
2,AGGAGGAGATGGGACAGGAAGGAATAGATGGGAGCA (protein concentration 2 nM),1720
3,TCCAGGGCCACCCCATTTCCTGCCCTCAGCACTTCG (protein concentration 2 nM),929
4,CTTCTGTCTCCAAAACGGAAATAATAACTTGAGATT (protein concentration 2 nM),989
5,CCATGATGTTTGTGATTTCCGGCAGATGATGAGTAA (protein concentration 2 nM),970
6,ACGGCAAGTAAAGTGTTTCCGGCTCAGGTGTCATGG (protein concentration 2 nM),852
7,TCCCTGCTGGTCCTGGTTCCGGCACACCAGGCCCTC (protein concentration 2 nM),864
8,TCTCGCCCCTCATCCCGGAAAGGAAGACTCTGAATG (protein concentration 2 nM),891
9,CTCAGCGGCCGAACCCGGAAGTTCGGGGCCGAGTTC (protein concentration 2 nM),901
10,GGTCCCAGGAGAGGGGTTCCGGGGTGAAAGAGTGAG (protein concentration 2 nM),1060
11,GTGTTTTGCAGCGAAAGGAAATCTCGCTCTTCGGAA (protein concentration 2 nM),882
12,CTGATTCACTGCCCTCTTCCGCTCTGAGGCGTCGCC (protein concentration 2 nM),1030
13,CCTTTGAAAGAAAAAAGGAAGTGTTTGGACGACAGC (protein concentration 2 nM),1150
14,GGTGTCAAAGCCGAGCGGAAGCGGGGCTGGAATTGG (protein concentration 2 nM),891
15,GGCCAGAGGAGGGCGCGGAAGTGTTGCCTGGGTGAG (protein concentration 2 nM),917
16,ACGCTGCGCATGCGCCGGAAGTTGCAGCCGTGAAGC (protein concentration 2 nM),811
17,GTCCCGCCTTCTCCGCTTCCGCCACCTCCTACTTAG (protein concentration 2 nM),1160
18,GCAGTCAGCCCTTCCCTTCCTGTCCGTCAACTCCGG (protein concentration 2 nM),875
19,CTCCCTTGCTCACAACTTCCTCTTGCTGTCTGCTTC (protein concentration 2 nM),1170
20,TGGGCGGGGAGAGGACGGAAGGAGTAGGCTTCGGGA (protein concentration 2 nM),1020
